This passage reports Potency results from PubChem BioAssay (NCATS).

Inconclusive results are not listed. The source made the active and inactive calls. The call rests on the fitted dose curve; in most records, active means well fitted curve in the direction sought with a large enough effect; inconclusive means small, poorly fitted or top-dose-only effect, or another doubt; inactive means no such curve, though single readings can be large; an effect the other way counts as inactive or inconclusive.

Assay [1] is described as follows: NS1 protein of Zika virus - qHTS assay to identify small molecule inhibitors in human HEK 293 cells (AID 1347053). Further: series mostly up to about 46 µM; nearly all actives have a fitted effect of over 55% in size. In outline: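 HEK 293 cells pretreated with compound for 1 h, then infected with ZIKV MR766 (MOI 0.5) for 24 h at 37 C. NS1 detected by TR-FRET with two anti-NS1 antibodies; normalized to uninfected (0%) and infected (100%) wells.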
For orientation: Quantitative high-throughput screening tests each substance at several concentrations.

A short description of assay [2]: qHTS of pediatric cancer cell lines to identify multiple opportunities for drug repurposing: Primary screen for DAOY cells (AID 1347090). Further: series mostly up to about 46 µM; nearly all actives have a fitted effect of over 55% in size. The method, boiled down: (§1)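 Viability measured as metabolically active cells via CellTiter-Glo luminescence following 48 hours of compound exposure, 11-point dilutions in confirmatory testing. 500-1,000 cells/well plated 5 hours before dosing; controls were DMSO and 2.3 µM bortezomib.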

Assay [3] is described as follows: qHTS of pediatric cancer cell lines to identify multiple opportunities for drug repurposing: Primary screen for SJ-GBM2 cells (AID 1347091). In outline:
as §1

Assay [4] in a line: qHTS of pediatric cancer cell lines to identify multiple opportunities for drug repurposing: Primary screen for A673 cells (AID 1347092). Further: nearly all actives have a fitted effect of over 45% in size. Further: potency means the concentration at half of the fitted maximal effect. In outline:
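48 h compound exposure, A673, 500-1,000 cells/well, 37 degrees C/5% CO2. MIPE: 11-point, 0.78 nM-46 µM; NPC: 8-point, 0.59 nM-46 µM (final). Readout CellTiter-Glo luminescence after 15 min RT.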

The nature of assay [5]: qHTS of pediatric cancer cell lines to identify multiple opportunities for drug repurposing: Primary screen for SK-N-MC cells (AID 1347093). Further: potency means the concentration at half of the fitted maximal effect. In outline:
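Metabolically active cells were quantified by ATP-dependent luminescence (CellTiter-Glo, 15 min at room temperature) following 48 h treatment. Cells had been plated at 500-1,000 per well and settled for 5 h beforehand.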

Assay [6] is described as follows: qHTS of pediatric cancer cell lines to identify multiple opportunities for drug repurposing: Primary screen for BT-37 cells (AID 1347094). Further: series mostly up to about 57 µM. The method, boiled down: (§2)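 500-1,000 cells/well; 5 h pre-incubation 37 °C/5% CO2; compound pinned; 48 h; CellTiter-Glo, 15 min RT; luminescence. MIPE 11-pt from 0.78 nM, NPC 8-pt from 0.59 nM final. Bortezomib 2.3 µM final as positive control.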

Assay [7] can be described thus: qHTS of pediatric cancer cell lines to identify multiple opportunities for drug repurposing: Primary screen for NB-EBc1 cells (AID 1347095). The method, boiled down:
as §2

A short description of assay [8]: qHTS of pediatric cancer cell lines to identify multiple opportunities for drug repurposing: Primary screen for Saos-2 cells (AID 1347097). Further: nearly all actives have a fitted effect of over 40% in size. The method, boiled down: as §2
The nature of assay [9]: qHTS of pediatric cancer cell lines to identify multiple opportunities for drug repurposing: Primary screen for SK-N-SH cells (AID 1347098).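 Further: DMSO served as neutral control and bortezomib at 2.3 µM as positive control; nearly all actives have a fitted effect of over 65% in size.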 In outline: (§3)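 Cells (500-1,000/well) rested 5 h, then received compounds for 48 h; metabolically active cells were measured by CellTiter-Glo luminescence. Final concentrations spanned up to 46 µM (MIPE, 11-point) or 0.59 nM-46 µM (NPC, 8-point) in primary screens, 11-point in follow-ups.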

A short description of assay [10]: qHTS of pediatric cancer cell lines to identify multiple opportunities for drug repurposing: Primary screen for NB1643 cells (AID 1347099). Further: nearly all actives have a fitted effect of over 50% in size. The method, boiled down:
as §2

A short description of assay [11]: qHTS of pediatric cancer cell lines to identify multiple opportunities for drug repurposing: Primary screen for LAN-5 cells (AID 1347100). In outline: (§4)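 Viability after 48 h compound treatment at 37C, 500-1,000 cells/well, read as ATP luminescence with CellTiter-Glo. Primary screens used 11-point (MIPE, 0.78 nM-46 µM) or 8-point (NPC, 0.59 nM-46 µM) final concentrations; follow-up screens used 11-point dilutions.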

Assay [12] can be described thus: qHTS of pediatric cancer cell lines to identify multiple opportunities for drug repurposing: Primary screen for BT-12 cells (AID 1347101). Further: nearly all actives have a fitted effect of over 25% in size. In outline: as §3
A short description of assay [13]: qHTS of pediatric cancer cell lines to identify multiple opportunities for drug repurposing: Primary screen for Rh18 cells (AID 1347102). Further: nearly all actives have a fitted effect of over 65% in size. In outline: as §4
Assay [14] is described as follows: qHTS of pediatric cancer cell lines to identify multiple opportunities for drug repurposing: Primary screen for OHS-50 cells (AID 1347103). Further: nearly all actives have a fitted effect of over 40% in size. Further: potency means the concentration at half of the fitted maximal effect. The method, boiled down:
as §3

Assay [15] in a line: qHTS of pediatric cancer cell lines to identify multiple opportunities for drug repurposing: Primary screen for U-2 OS cells (AID 1347096). Further: nearly all actives have a fitted effect of over 50% in size. The method, boiled down:
as §4

With `O=C1CCCc2c(O)cccc21`, the Potency entry in assay [1], in [2], in [3], in assay [4], in [5] and in [6] was “inactive” each time. Moreover, the Potency result in [7], in assay [8], in assay [9], in [10], in assay [11] and in assay [12] was “inactive” each time. The Potency result in assay [13] and in assay [14] was “inactive” in each case.
With `CN(C)CCOC1=Cc2ccccc2Sc2ccc(Cl)cc21`, the Potency result in assay [1], in assay [2], in assay [3], in assay [5], in assay [7] and in [15] was “inactive” each time. In addition, the Potency result in assay [10], in [11] and in [13] was “inactive” throughout. In addition, in assay [14], the Potency is 24.6 µM (active).
On to `CC(=O)O[C@H]1CC[C@@]2(C)C(=CC[C@@H]3[C@@H]2CC[C@]2(C)C(C(C)=O)=CC[C@@H]32)C1`, for which the Potency result in [1], in assay [2], in [3], in assay [4], in [5] and in assay [6] was “inactive” throughout. Further, the Potency entry in [7], in assay [15], in assay [9], in assay [10], in assay [11] and in [12] was “inactive” each time. In addition, the Potency entry in [13] and in assay [14] was “inactive” in each case.
Consider `OC(CCCN1CCCCC1)(c1ccccc1)c1ccccc1`, for which the Potency entry in [1], in assay [2], in assay [3], in [4], in assay [6] and in assay [7] was “inactive” in each case. Besides, the Potency result in [8], in assay [9], in assay [10], in assay [11] and in [13] was “inactive” each time.
Take `CCCCCOc1ccccc1/C(=C\SC)n1ccnc1`: the Potency result in assay [1], in [2], in assay [3], in assay [15], in [9] and in [11] was “inactive” each time. Moreover, the Potency entry in assay [13] is “inactive”. Besides, the Potency in assay [4] was 26.6 µM (active).
On to `CC(=O)OCC(=O)[C@@]1(O)[C@H](OC(C)=O)C[C@H]2[C@@H]3CCC4=CC(=O)C=C[C@]4(C)[C@@]3(F)[C@@H](O)C[C@@]21C`, for which the Potency result in assay [1], in assay [2], in assay [3], in [4], in assay [5] and in assay [6] was “inactive” each time. For the same compound, the Potency entry in assay [7], in [15], in assay [8], in assay [9], in assay [10] and in assay [11] was “inactive” each time. Moreover, the Potency entry in assay [12], in [13] and in assay [14] was “inactive” each time.
As for `CCOC(=O)C(O)c1ccccc1` (stereo not drawn), the Potency entry in assay [1], in [2], in assay [3], in [4], in [5] and in assay [6] was “inactive” each time. The Potency result in [7], in [15], in assay [8], in [9], in assay [10] and in assay [11] was “inactive” throughout. For the same compound, the Potency result in assay [12], in [13] and in assay [14] was “inactive” throughout.
Turning to `CN(C)CCCOC1(Cc2ccccc2)CCCCCC1`, the Potency entry in assay [1], in assay [3], in [4], in [5], in [6] and in [7] was “inactive” throughout. Moreover, the Potency result in [15], in [9], in assay [10], in assay [11], in assay [12] and in assay [13] was “inactive” throughout.
Consider `COC(=O)C1=C(C)NC(C)=C(C(=O)OCCc2ccc(N3CCN(C(c4ccccc4)c4ccccc4)CC3)cc2)C1c1cccc([N+](=O)[O-])c1` (stereo not drawn), for which the Potency result in assay [1], in assay [2], in assay [3], in assay [4], in assay [6] and in assay [7] was “inactive” in each case. For the same compound, the Potency result in assay [15], in [8], in [9], in [10] and in assay [13] was “inactive” each time.
As to `CCCC(=O)O[C@]1(C(=O)CC)CC[C@H]2[C@@H]3CCC4=CC(=O)CC[C@]4(C)[C@H]3[C@@H](O)C[C@@]21C`, the Potency result in assay [1], in assay [2], in assay [3], in assay [6], in [7] and in assay [15] was “inactive” each time. The Potency entry in assay [9], in assay [10], in assay [11], in assay [12] and in assay [13] was “inactive” in each case. In addition, the Potency in [5] is 33.5 µM (active).
Turning to `CN=C(N)NC(=O)Nc1c(C)cccc1C`, the Potency result in assay [1], in assay [2], in assay [3], in assay [4], in assay [5] and in assay [6] was “inactive” throughout. For the same compound, the Potency result in assay [7], in assay [15], in [8], in assay [9], in assay [10] and in assay [11] was “inactive” each time. The Potency entry in [12], in [13] and in [14] was “inactive” in each case.
Regarding `C=C(C)C(=O)OCC(O)CO` (stereo not drawn), the Potency result in [1], in assay [2], in [3], in assay [4], in [5] and in assay [6] was “inactive” in each case. The Potency entry in [7], in assay [15], in assay [8], in [9], in assay [10] and in assay [11] was “inactive” each time. The Potency entry in [12], in assay [13] and in assay [14] was “inactive” in each case.
For the compound `Cc1ncc([N+](=O)[O-])n1C`, the Potency result in assay [1], in [2], in assay [3], in assay [4], in [6] and in assay [7] was “inactive” throughout. The Potency result in assay [15], in assay [8], in [9], in assay [10], in assay [11] and in [12] was “inactive” each time. The Potency entry in assay [13] and in assay [14] was “inactive” each time.
Turning to `CCCC(=O)Nc1ccc(O)c(C(C)=O)c1`, the Potency entry in assay [1], in [2], in assay [3], in [4], in assay [5] and in assay [6] was “inactive” each time. Moreover, the Potency result in [7], in assay [15], in [8], in assay [9], in assay [10] and in assay [11] was “inactive” in each case. The Potency entry in assay [12], in [13] and in assay [14] was “inactive” in each case.
For `CCOC(=O)NNc1ccc(N(CC)CC(C)O)nn1` (stereo not drawn), the Potency entry in [1], in [2], in assay [3], in assay [4], in assay [5] and in assay [6] was “inactive” in each case. The Potency entry in [7], in assay [15], in assay [8], in [9], in assay [10] and in assay [12] was “inactive” throughout. Also, the Potency entry in assay [13] and in assay [14] was “inactive” each time.
As for `Nc1nc(=O)n([C@@H]2O[C@H](CO)[C@@H](O)[C@@H]2F)cc1I`, the Potency entry in assay [1], in assay [2], in assay [3], in assay [5], in assay [7] and in assay [15] was “inactive” in each case. Further, the Potency entry in [8], in assay [9], in [10], in [11] and in assay [13] was “inactive” each time.
With `C[C@@]12CCC[C@H]1[C@@H]1CC[C@H]3C[C@@H](O)CC[C@]3(C)[C@H]1CC2`, the Potency result in assay [1], in assay [2], in assay [3], in [5], in assay [6] and in [7] was “inactive” throughout. In addition, the Potency result in assay [15], in assay [9], in [10], in [11] and in [13] was “inactive” throughout.
Consider `CC(=O)[C@@]1(O)CC[C@H]2[C@@H]3C[C@H](C)C4=CC(=O)CC[C@]4(C)[C@H]3CC[C@@]21C`, for which the Potency result in [1], in assay [2], in [3], in assay [6], in assay [7] and in assay [15] was “inactive” throughout. Also, the Potency result in assay [8], in assay [9], in assay [10] and in assay [13] was “inactive” in each case. Further, the Potency in [14] is 27.6 µM (active).
